Measured values published in the OligoGym collection.
Note: reference of the scale not given here.

Each sequence was assayed against RHOH (assay: pooled miR-30 sensor sort-seq; sequence = guide strand). Settings: shRNA.
AATTTCACCAATCCACTTGTTC showed a sensor-assay potency score (higher = more potent) of -0.62. For TACACTGTGGGCTTGTAGGCCT, the sensor-assay potency score (higher = more potent) was -0.53. AAGCGCACCAACAGAGAGGTTT gave a sensor-assay potency score (higher = more potent) of -0.535. With TTCTTCAAGTTCAGGAATGAGT the sensor-assay potency score (higher = more potent) was -0.86. Work on TCCGGGAAGGTCTCGGAGGTGA yielded a sensor-assay potency score (higher = more potent) of -1.75. Work on TGTGTTCTCGTACACTGTGGGC yielded a sensor-assay potency score (higher = more potent) of -1.21. In the case of TTGATGGAGAAGAGCCTCCTTC, the sensor-assay potency score (higher = more potent) is reported as -0.911. Sequence AAGGTCTCGGAGGTGAAGCGCA has a sensor-assay potency score (higher = more potent) of -0.81. Work on TTGACGGCAGTTCGGACGGCGC yielded a sensor-assay potency score (higher = more potent) of -1.65. Sequence TAGGCCTCCGGGAAGGTCTCGG has a sensor-assay potency score (higher = more potent) of -0.658. TAATTTCACCAATCCACTTGTT was tested, and the sensor-assay potency score (higher = more potent) was 0.134. Work on TAGCACATCAGCACCACGTCTG yielded a sensor-assay potency score (higher = more potent) of 0.265. Sequence TCCATGAAGACGTCCACCCCTG has a sensor-assay potency score (higher = more potent) of -1.1. Sequence TTCACTTGTAGAGTGTAGTTAG has a sensor-assay potency score (higher = more potent) of 0.0342. TTCTGAAGGCGTCATTGCCGGC showed a sensor-assay potency score (higher = more potent) of -1.35. In the case of TTCTCGTACACTGTGGGCTTGT, the sensor-assay potency score (higher = more potent) is reported as -0.506.

The sequences below were run against RHOJ in the same assay as above. Settings: shRNA.
With TTGACTTTGTTTTTGATGCGAT the sensor-assay potency score (higher = more potent) was -0.0639. For TTCTTCTCGTCGTTGCCCCTGC, the sensor-assay potency score (higher = more potent) was -0.309. For TTTGAGACCTTTCTGAGTCAGA, the sensor-assay potency score (higher = more potent) was -0.62. TAGCACTGTGCTCCGATCGCTT showed a sensor-assay potency score (higher = more potent) of -0.602. TTTCTCTTTCATATACAGCAAA gave a sensor-assay potency score (higher = more potent) of -0.918. Sequence TTCAACATCTTCTTCTCGTCGT has a sensor-assay potency score (higher = more potent) of 0.937. ATAGTGGTCAAACACAGTGGGC was tested, and the sensor-assay potency score (higher = more potent) was -0.911. AACATCTTCTTCTCGTCGTTGC gave a sensor-assay potency score (higher = more potent) of 0.438. Work on TCAACATCTTCTTCTCGTCGTT yielded a sensor-assay potency score (higher = more potent) of 0.0564. TTGGCTGCCATTCTCATCCCTG was tested, and the sensor-assay potency score (higher = more potent) was -0.433. Work on TTCTCTTTCATATACAGCAAAC yielded a sensor-assay potency score (higher = more potent) of -1.56. With TTCTGAGTCAGAGCTGAACATT the sensor-assay potency score (higher = more potent) was -1.66.

The sequences below were run against RIC8A in the same assay as above. Settings: shRNA.
For TAGTCTCGCACATGGCATCCTG, the sensor-assay potency score (higher = more potent) was -1.08. TTGTTCCGCAGCATCTCCCCAA gave a sensor-assay potency score (higher = more potent) of -0.652. TACACTCTCCTTCAGCCTGTGT was tested, and the sensor-assay potency score (higher = more potent) was -1.16. For TTTCAGCTCCTGAAACAGCTGC, the sensor-assay potency score (higher = more potent) was -0.481. TGGGCCTTCAGGAACTTCCTGG gave a sensor-assay potency score (higher = more potent) of -0.964. Sequence TACAACATCCATGTCTGCGGAC has a sensor-assay potency score (higher = more potent) of -0.737. TTCTAGCACAAGAAGACCGTTG showed a sensor-assay potency score (higher = more potent) of 0.199. AAGAACTGGACATCGTGGGGGA gave a sensor-assay potency score (higher = more potent) of 0.415. TTTGAGGATCTCCATGGCCCGC gave a sensor-assay potency score (higher = more potent) of -1.76. In the case of AACATCCAGACACTTGAGGGGC, the sensor-assay potency score (higher = more potent) is reported as -0.627. In the case of TTGGGCATCATCAAACGTGAAG, the sensor-assay potency score (higher = more potent) is reported as -0.89. Work on TTCACTCCCATGAACTCCGTGG yielded a sensor-assay potency score (higher = more potent) of 0.138.
